# Only some compounds are listed: those with a hit (about 3.1% of all), similar ones and a draw of the others.
# SKKanGAS inh: blocks kanamycin growth of S. pyogenes SKKanGAS strain | inhibition, % at 7.5 µM | 300,000 compounds, 1.3% hits | AID 1662 | BacTiter-Glo, 6 h;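 active = mean replicate score, as percent of positive control median, at least 50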;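 also: strain carries kanamycin resistance gene driven by streptokinase promoter and grows in 40 µg/ml kanamycin; loss of luminescence reflects streptokinase promoter inhibition or plain growth inhibition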
# PP1 inh: counter-screen for PP5 inhibitors: inhibitors of human PP1-alpha; P62136; purified PP1alpha, OMFP fluorescence; inhibition, % at 6.7 µM; 320,000 compounds, 0.9% hits; AID 2235;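 active = inhibition above the mean inhibition of all tested compounds plus 3 SD, computed separately for each screening campaign, cut at about 15% in these data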
# Target sequence (P62136 whole entry, looked up): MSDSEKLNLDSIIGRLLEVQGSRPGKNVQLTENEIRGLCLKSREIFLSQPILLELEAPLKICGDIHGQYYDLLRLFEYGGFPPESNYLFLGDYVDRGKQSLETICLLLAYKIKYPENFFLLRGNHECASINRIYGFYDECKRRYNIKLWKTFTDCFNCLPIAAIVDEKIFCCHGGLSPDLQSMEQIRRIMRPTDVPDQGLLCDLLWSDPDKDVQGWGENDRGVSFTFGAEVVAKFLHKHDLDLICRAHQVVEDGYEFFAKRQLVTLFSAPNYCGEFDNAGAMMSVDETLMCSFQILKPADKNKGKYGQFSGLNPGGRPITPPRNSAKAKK
# PP5 inh: blocks human protein phosphatase 5 activity | 320,000 compounds, 0.18% hits | inhibition, % at 6.7 µM | purified PP5c, OMFP substrate fluorescence | P53041;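 active = inhibition above the campaign's mean inhibition across all tested compounds plus 3 SD, cut at about 9.5% in these data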
# Beta apoptosis: beta cell apoptosis inhibition. 300,000 compounds, 0.8% hits. AID 435005. INS-1E cytokine-induced death, ATP luminescence, 48 h; percent of positive-control rescue, neutral wells zero. protection from apoptosis, % (no concentration beside the values);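 active = Every replicate reaches about 75%, or at least half do and their mean reaches it too, limit read from the data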;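 also: higher means more ATP so stronger rescue from cytokine killing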
# CSC inhib: cancer stem cell inhibition. cancer stem cell-like cells viability, luminescence. inhibition, % at 7.5 µM. 300,000 compounds, 1.1% hits; in the data active = inhibition above about 75%; tested in HMLE shEcad cells
# Hits are given with their value; i = inactive; nt = no result shown.
SMILES,SKKanGAS inh,PP1 inh,PP5 inh,Beta apoptosis,CSC inhib
CC(=O)Oc1ccc(-c2ccc(C(=O)Nc3cccc(S(=O)(=O)N4CCOCC4)c3)cc2)cc1,i,i,i,i,93
CN(C)c1ccc(O)c2c1CC1CC3[C@@H](N(C)C)C(=O)C(C(N)=O)=C(O)[C@]3(O)C(=O)C1=C2O (stereo not given in full),106,i,i,i,i
N#CCC(=O)NNC(=S)NC(=O)C(c1ccccc1)c1ccccc1,i,i,i,i,i
CC(Oc1ccc(Cl)cc1Cl)c1nc(-c2ccc(NC(=O)c3ccncc3)cc2)no1 (stereo not given),i,i,i,nt,83
O=C(Nc1ccc(C(=O)NCc2ccc(F)cc2)cc1)C1=CSCCO1,51,i,i,nt,i
Cc1cc(=O)[nH]c(N/N=C/c2c(O)n(-c3ccccc3)c(=O)c3ccccc23)n1,i,17,i,i,i
O=C(CN1CCOCC1)N/N=C/c1ccco1,i,i,i,nt,i
Cc1ccc(-n2cc(-c3ccccc3)c3c(=O)[nH]cnc32)cc1,i,i,i,i,i
COc1ccccc1C(=O)c1cc2ccc(O)cc2oc1=O,i,i,i,i,i
O=C(CSc1cn[nH]n1)Nc1ccccc1F,i,i,i,i,i
Cc1cc(Oc2ccc(=O)[nH]n2)nc(Cl)n1,i,i,i,i,i
Cc1cccc(C(=O)NC(=S)NNC(=O)c2ccc(Cl)cc2)c1,105,i,i,i,i
O=[N+]([O-])c1ccc2[nH]ncc2c1,i,i,i,i,i
O=C(CCOc1ccccc1F)N1CCN(c2ccccc2O)CC1,i,i,i,i,i
COc1ccc(OC)c(NC(=O)CSc2nnc(-c3ccco3)n2-c2ccccc2)c1,i,i,i,i,i
COc1ccc(Cn2c(-c3ccc(C)cc3)c[n+]3ccccc23)cc1,i,i,i,93,i
C/C(=N\NC(=S)NCc1ccccc1)c1cccc(Br)c1,56,i,i,i,i
COc1ccc(OC)c(NC(=O)C(=O)NCCC2=CCCCC2)c1,i,i,i,i,i
Cc1cccc(Nc2nc(N)nc(CN3CCN(c4ccc(F)cc4)CC3)n2)c1,64.8,i,i,i,i
CC(C)(C)N/N=C1\CC(c2ccccc2)Oc2ccccc21 (stereo not given),73,i,i,i,nt
Cc1cc(C(=O)NCC(=O)OC(C(=O)Nc2cc(C(F)(F)F)ccc2Cl)c2ccccc2)ccc1[N+](=O)[O-] (stereo not given),53,i,i,i,i
COc1ccc(OCC(=O)NC(=S)Nc2ccc(N3CCOCC3)c(Cl)c2)cc1,68,i,i,nt,i
Cc1[nH]cnc1C(=O)N/N=C/c1ccc([N+](=O)[O-])s1,103,i,i,i,i
Cc1cccc(C(=O)OCCN2CCOCC2)c1,i,i,i,i,i
CCc1ccc(N=C2NC(=O)/C(=C/c3cc(OC)c(OC)c(OC)c3)S2)cc1,i,i,i,i,i
SMILES,SKKanGAS inh,PP1 inh,PP5 inh,Beta apoptosis,CSC inhib
CC(=O)NC1(NC(C)=O)CCN(C)CC1,i,i,i,i,i
Cc1cc(/C=C2\SC(=S)NC2=O)c(C)n1-c1ccccc1,i,i,i,nt,i
COC(=O)CC1C(=O)NCCN1C(=O)CSc1nc2ccc([N+](=O)[O-])cc2s1 (stereo not given),i,i,i,i,i
COCCNC(=O)c1cn(C)c2ccccc2c1=O,i,i,i,i,i
O=C(Nc1ccccc1N1CCN(C(=O)c2ccc(Cl)cc2)CC1)c1ccc(Br)cc1,i,16,i,nt,i
CNS(=O)(=O)c1cccc(C(=O)NNC(=O)c2ccc(COc3ccccc3)cc2)c1,i,i,i,i,i
COc1cc([N+](=O)[O-])cc(/C=C2/SC(=S)N(Cc3ccccc3)C2=O)c1O,i,15,i,i,92
O=C(NC(=S)N1CCN(c2ccc(O)cc2)CC1)c1cccs1,i,i,i,i,i
COc1ccc(/C(C)=N/N2C(=O)c3ccccc3NC2c2ccc(O)c(OC)c2)cc1 (stereo not given),i,i,i,i,i
CC(=O)c1sc2nc(-c3ccco3)ccc2c1N,i,i,i,i,i
Nc1nc(-c2ccccc2)c(C(=O)Nc2ccccc2)s1,i,i,i,i,i
COCCCn1c(SC(C)C(=O)NC2CC2)nc2ccccc2c1=O (stereo not given),i,i,i,i,i
COc1ccc(-c2sc3ccccc3c2C#CC2(O)CCCCC2)cc1,101,i,i,i,89

# Source: PubChem BioAssay
